Experimental data from PubChem BioAssay AID1159580 (chemical genetic matrix, 2015).
Where “and” joins values, the source holds several entries; their conditions need not be identical. Equal entries are not always repeated. Hit rate of the full screen: of about 5,500 compounds, about 2,000 (36%) were called active. Another 18% or so got no clear call; they are omitted. Rule as the data show it: active = normalized growth mostly below about 0.91 (no sharp cut-off); inconclusive = no clear call, values can overlap the other calls; inactive = mostly above about 0.92. This is one part of the list.

Assay: chemical genetic growth profiling, strain panel (AID 1159580);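 also: tested at 20 µM; growth read once vehicle control cultures reached saturation at 30 °C; 1 = growth at the plate median or of vehicle wells; lower values mean less growth of the strain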
Conditions: S. cerevisiae deletion strains, growth OD

Measured: normalized growth

CC(=O)NO
0.748 (active) and 1 (inactive): locus YJL095W, strain BCK1, stronger effect = lower value
inactive: locus YAL013W, strain DEP1, stronger effect = lower value 0.955 | locus YAL021C, strain ccr4, stronger effect = lower value 0.968 | locus YAL026C, strain drs2, stronger effect = lower value 0.997 | locus YAL030W, strain snc1, stronger effect = lower value 0.99 | locus YBL061C, strain skt5, stronger effect = lower value 0.969 | locus YBR009C, strain hhf1, stronger effect = lower value 0.942 | locus YBR023C, strain chs3, stronger effect = lower value 0.964 | locus YBR171W, strain sec66, stronger effect = lower value 0.963 | locus YBR229C, strain ROT2, stronger effect = lower value 1.01 | locus YBR231C, strain swc5, stronger effect = lower value 0.995 | locus YBR279W, strain paf1, stronger effect = lower value 0.973 | locus YCL011C, strain gbp2, stronger effect = lower value 0.949 | locus YCL016C, strain dcc1, stronger effect = lower value 0.937 | locus YCL029C, strain bik1, stronger effect = lower value 0.999 | locus YCL061C, strain MRC1, stronger effect = lower value 0.968 | locus YCL069W, strain vba3, stronger effect = lower value 0.974 | locus YCR088W, strain abp1, stronger effect = lower value 0.979 | locus YDL005C, strain med2, stronger effect = lower value 0.982 | locus YDL035C, strain GPR1, stronger effect = lower value 0.973 | locus YDL040C, strain nat1, stronger effect = lower value 0.979 | locus YDL074C, strain BRE1, stronger effect = lower value 0.977 | locus YDL101C, strain DUN1, stronger effect = lower value 1.02 | locus YDL185W, strain tfp1, stronger effect = lower value 0.992 | locus YDL192W, strain arf1, stronger effect = lower value 0.989 | locus YDR001C, strain nth1, stronger effect = lower value 0.982 | locus YDR069C, strain doa4, stronger effect = lower value 1.01 | locus YDR101C, strain arx1, stronger effect = lower value 1 | locus YDR137W, strain rgp1, stronger effect = lower value 0.948 | locus YDR150W, strain NUM1, stronger effect = lower value 0.991 | locus YDR159W, strain sac3, stronger effect = lower value 1 | locus YDR162C, strain NBP2, stronger effect = lower value 0.997 | locus YDR195W, strain ref2 0.984 | locus YDR297W, strain sur2, stronger effect = lower value 0.977 | locus YDR318W, strain mcm21, stronger effect = lower value 0.998 | locus YDR334W, strain swr1, stronger effect = lower value 0.976 | locus YDR335W, strain msn5, stronger effect = lower value 0.983 | locus YDR388W, stronger effect = lower value 0.984 | locus YDR392W, strain spt3, stronger effect = lower value 0.744 | locus YDR502C, strain sam2, stronger effect = lower value 0.973 | locus YEL003W, strain gim4, stronger effect = lower value 1 | locus YEL037C, strain rad23, stronger effect = lower value 0.977 | locus YEL061C, strain CIN8 (second series), stronger effect = lower value 0.985 | locus YEL061C, strain CIN8, stronger effect = lower value 1.01 | locus YER015W, strain faa2, stronger effect = lower value 0.975 | locus YER016W, strain bim1, stronger effect = lower value 0.996 | locus YER110C, stronger effect = lower value 0.987 | locus YER111C, strain swi4, stronger effect = lower value 0.965 | locus YER155C, strain BEM2 (second series), stronger effect = lower value 0.996 | locus YER155C, strain BEM2, stronger effect = lower value 1.03 | locus YER167W, strain BCK2, stronger effect = lower value 1.02 | locus YFR010W, strain ubp6, stronger effect = lower value 0.974 | locus YGL078C, strain dbp3, stronger effect = lower value 0.997 | locus YGL086W, strain mad1, stronger effect = lower value 0.991 | locus YGL167C, strain pmr1, stronger effect = lower value 0.978 | locus YGL173C, strain kem1, stronger effect = lower value 0.984 | locus YGL227W, strain vid30, stronger effect = lower value 0.974 | locus YGL240W, strain doc1, stronger effect = lower value 0.963 | locus YGL248W, strain PDE1, stronger effect = lower value 0.97 | locus YGL253W, strain hxk2, stronger effect = lower value 0.965 | locus YGR135W, strain pre9, stronger effect = lower value 0.907 | locus YGR252W, strain gcn5, stronger effect = lower value 0.797 | locus YHR013C, strain ard1, stronger effect = lower value 0.888 | locus YHR027C, strain rpn1, stronger effect = lower value 0.999 | locus YHR030C, strain SLT2, stronger effect = lower value 0.94 and 0.998 | locus YHR079C, strain IRE1 (second series), stronger effect = lower value 0.997 | locus YHR079C, strain IRE1, stronger effect = lower value 0.975 | locus YHR094C, strain hxt1, stronger effect = lower value 0.997 | locus YHR129C, strain ARP1, stronger effect = lower value 1 | locus YHR142W, strain chs7, stronger effect = lower value 0.915 | locus YHR200W, strain rpn10, stronger effect = lower value 0.991 | locus YIL066C, strain RNR3, stronger effect = lower value 0.979 | locus YIL073C, strain SPO22, stronger effect = lower value 0.898 | locus YIL125W, strain kgd1, stronger effect = lower value 0.99 | locus YIR030C, strain dcg1, stronger effect = lower value 1 | locus YJL092W, strain hpr5, stronger effect = lower value 0.974 | locus YJL095W, strain BCK1 (second series), stronger effect = lower value 0.98 | locus YJL115W, strain asf1, stronger effect = lower value 0.954 | locus YJL129C, strain trk1, stronger effect = lower value 0.962 | locus YJL134W, strain LCB3, stronger effect = lower value 1.01 | locus YJL154C, strain vps35, stronger effect = lower value 0.983 | locus YJL164C, strain tpk1, stronger effect = lower value 0.966 | locus YJL166W, strain qcr8, stronger effect = lower value 0.931 | locus YJL168C, strain set2, stronger effect = lower value 0.993 | locus YJL187C, strain SWE1 (second series), stronger effect = lower value 0.954
active: locus YBR021W, strain FUR4, stronger effect = lower value 0.604
